Experimental data: PubChem BioAssay AID485313 (National Center for Advancing Translational Sciences (NCATS), 2010)
Out of some 320,000 compounds screened, about 7,600 (2.4%) were called active. About 3% were inconclusive and are not listed. Only a selection was taken, and actives are over-represented in it overall. Values without a mark were called inactive. Calls follow the shape of the dose curve; as a rule, active = well fitted activation curve with a large enough effect; inconclusive = small, poorly fitted or top-dose-only effect; inactive = no such curve, though single readings can be large or run the other way.
Potency is read from the fitted curve at half-maximal effect.

Test: qHTS Assay for NPC1 Promoter Activators; also: nearly all actives have a fitted effect of over 60% in size; as to activation: % of control where 0% means no effect
Conditions: Huh7 NPC1 promoter luciferase reporter, 24 h; series mostly up to 9.22 µM; activation: at the top concentration
Procedure, shortened: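 Luminescence from an NPC1 promoter-driven luciferase reporter in stably transfected Huh7 cells was measured after 24 h compound treatment at 37 °C, followed by 10 min ambient incubation with luciferase detection reagent.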
With COc1ccc(OC)c(-c2csc(-c3cccs3)n2)c1 the “activation” value was 9.23%.
With O=C(OCC(=O)N1CCOCC1)c1ccc2ccccc2c1 the “activation” value was 15.4%.
For Cc1cc(C(=O)COc2ccc(Br)cc2F)c(C)n1C1CC1, the “activation” value was 15.3%.
For O=C(Nc1ccon1)c1sc2ccccc2c1Cl, the Potency was 3.98 µM (active).
With CCC(=O)NC(=S)Nc1ccc(NC(=O)c2ccco2)c(Cl)c1 the “activation” value was 4.41%.
For Cc1cccc(NC(=O)c2ccccc2NC(=O)C(C)(C)C)n1, the “activation” value was -4.9%.
With CCOC(=O)C1CCN(S(=O)(=O)c2ccc3c(c2)N(C(C)=O)CCO3)CC1 the “activation” value was -4.36%.
In the case of Nc1ccc(-c2sc(N)nc2-c2ccccc2)cc1, the “activation” value is reported as 1.72%.
In the case of Nc1ccc(Nc2cc(O)c3ncccc3c2)cc1, the “activation” value is reported as -33.9%.
For CC(C)CCN1CCC(C)(NC(=O)c2ccccc2)C1=O (stereo unspecified), the “activation” value was 4.78%.
For CC(Oc1ccc(Br)cc1)C(=O)NC1CCCCCC1 (stereo unspecified), the “activation” value was 17.9%.
For COc1ccccc1C(=O)NC(=O)COC(=O)C1CC1, the “activation” value was 2.15%.
With Cn1c(SCC(=O)Nc2nccs2)nnc1-c1cccnc1 the “activation” value was -0.463%.
In the case of Cc1ccc(-c2nc3c(cnn3-c3ccccc3)c(=O)o2)cc1, the “activation” value is reported as -2.25%.
In the case of COc1ccc(C[C@H](C(=O)O)N2C(=O)c3ccc(C(=O)O)cc3C2=O)cc1, the “activation” value is reported as 1.34%.
With COc1ccc(S(=O)(=O)N2CCOCC2)cc1NC(=O)c1ccc(OCC(C)C)c(OC)c1 the “activation” value was -2.86%.
For O=C(Nc1cc2ccccc2oc1=O)C1CCCCC1, the Potency was 0.447 µM (active).
With CCCc1cc(C(=O)Nc2ccc(Cl)cn2)cs1 the Potency was 0.501 µM (active).
For COc1ccccc1N1CCN(C(=O)CSc2ncnc3c2cnn3-c2ccc(C)c(C)c2)CC1, the “activation” value was 25.1%.
For O=S(=O)(c1ccc(SCc2ccccc2)nc1)N1CCCCCC1, the “activation” value was 1.18%.
With CC(=O)Nc1cccc(-c2csc(Nc3cccc(C)n3)n2)c1 the Potency was 0.708 µM (active).
For CCC(=O)c1ccc(OCC(=O)N(CC)CC2COc3ccccc3O2)cc1 (stereo unspecified), the “activation” value was 2.33%.
In the case of O=C(/C=C/c1ccc2c(c1)OCO2)NCc1ccc(F)cc1, the “activation” value is reported as 1.01%.
With O=C(Nc1ccc2c(c1)OCCO2)c1ccoc1 the “activation” value was 29.1%.
With CCCNS(=O)(=O)c1ccc(CCC(=O)NCc2cccnc2)cc1 the “activation” value was -2.07%.
In the case of Cn1nccc1NS(=O)(=O)c1ccc(F)cc1, the Potency is reported as 0.0003 µM (active).
For CCOc1ccc2nc(N(CCN(C)C)C(=O)c3ccc4ccccc4c3)sc2c1, the “activation” value was -4.66%.
With CCn1c(=O)c(=O)n(CC)c2cc(N3CCCCC3)c(NC(=O)c3ccc(Cl)cc3)cc21 the “activation” value was -3.5%.
With O=C(Cc1cccs1)Nc1ccc([N+](=O)[O-])cc1 the “activation” value was 1.42%.
For Cc1nc2cc(NC(=O)NC3CC3)ccc2n1C, the “activation” value was 7.08%.
For c1ccc2[nH]c(-c3nc4ccccc4[nH]3)nc2c1, the Potency was 1.26 µM (active).
With O=C(CSc1nnc(N2CCOCC2)n1-c1cccc(F)c1)N1CCN(c2ccccn2)CC1 the “activation” value was -4.32%.
For O=S(=O)(NCCCCCCNS(=O)(=O)c1c(F)cccc1F)c1ccc2c(c1)OCCO2, the “activation” value was 1.24%.
In the case of Cc1cc(/C=C2/NC(=O)NC2=O)c(C)n1-c1cccnc1, the “activation” value is reported as 1.57%.
In the case of Cc1cccc(NC(=O)c2ccc3nsnc3c2)c1C, the “activation” value is reported as 12.2%.
In the case of O=C(CSCc1ccc(Cl)cc1)N1CCCCC1, the Potency is reported as 6.31 µM (active).
In the case of O=C(Oc1cccc(NC2=NS(=O)(=O)c3ccccc32)c1)c1ccncc1, the “activation” value is reported as 2.13%.
For CN(CC(=O)Nc1cccc(F)c1)C(=O)CC1CCCC1, the “activation” value was -1.92%.
In the case of CCc1sc(C(=O)N2CCN(CC(=O)Nc3cccc(F)c3)CC2)cc1C, the “activation” value is reported as -2.76%.
With Nc1c(C(=O)OCC(=O)Nc2ccc(OC(F)F)cc2)[nH]c(=O)[nH]c1=O the “activation” value was 0.835%.
With O=C(NCCCNC(=O)c1ccccc1Cl)c1cnccn1 the “activation” value was -0.803%.
With COc1cc(/C=N/N2CCN(c3ccccc3)CC2)ccc1OC(C)=O the “activation” value was 1.6%.
In the case of Cc1occc1-c1nnc(SCC(=O)NC2CCCCC2)o1, the “activation” value is reported as -1.6%.
In the case of O=C(CN1C(=O)NC2(CCCCC2)C1=O)N1CCN(C(=O)c2cccs2)CC1, the “activation” value is reported as -1.5%.
With CCN(CC(=O)Nc1c(F)cccc1F)C(=O)c1cnc(C)cn1 the “activation” value was -3%.
For COc1cc(OC)cc(C(=O)OCC(=O)Nc2ccc(F)cc2F)c1, the “activation” value was -1.57%.
In the case of CCCC(=O)N(CCN1CCOCC1)c1nc2ccc(OCC)cc2s1, the “activation” value is reported as -1.67%.
In the case of CC(C)(C)OC(=O)N[C@H](C(=O)OC(C)(C)C)c1ccc(Br)cc1, the “activation” value is reported as -2.22%.
With COc1cccc(C(=O)Nc2cccnc2)c1OC the “activation” value was -1.61%.
For Cc1ccc(Nc2nc(-c3ccc(O)cc3O)cs2)nc1, the Potency was 2 µM (active).
With O=C(Nc1cccc(F)c1)NC1CCCc2ccccc21 (stereo unspecified) the “activation” value was -3.18%.
For Cc1nn(-c2ccc([N+](=O)[O-])cc2)c(N)c1-c1ccccc1, the Potency was 1.58 µM (active).
For O=C(Nc1cccc(-c2nc3ncccc3o2)c1)c1ccco1, the “activation” value was -2.98%.
In the case of CCN(CC(=O)Nc1ccccc1C(=O)NC1CC1)Cc1cccs1, the “activation” value is reported as -1.35%.
With CCOc1ccc(NC(=S)N2CCC(NC(=O)c3ccccc3)CC2)cc1 the “activation” value was -3.36%.
With Cc1nc(SCC(=O)NC2CCCCC2C)c(C#N)c(C)c1C (stereo unspecified) the “activation” value was -2.69%.
With Cc1[nH][nH]c(=O)c1N=Nc1ccccc1 the “activation” value was 5.11%.
In the case of Cc1nc(NC(=O)c2ccc3c(c2)OCCO3)ccc1Br, the Potency is reported as 1 µM (active).
In the case of Cc1ccc(-c2nc3ccccc3[nH]2)cc1N, the Potency is reported as 1.58 µM (active).
For O=C(/C=C/c1ccco1)NC(=S)Nc1ccccc1Br, the “activation” value was -4.13%.
In the case of O=C(NCCSc1ccccc1)c1ccco1, the Potency is reported as 3.16 µM (active).
For O=C(CSC(=S)N1CCOCC1)c1ccccc1, the Potency was 0.501 µM (active).
In the case of Cc1ccc(CNC(=O)CC(NC(=O)c2ccccc2)c2ccccc2)cc1 (stereo unspecified), the “activation” value is reported as -1.36%.
For CC1CC(C)CN(C(=O)COC(=O)c2ccc3ncsc3c2)C1 (stereo unspecified), the “activation” value was -0.452%.
In the case of CN(C(=O)CSc1nnc(-c2n[nH]c3ccccc23)o1)c1ccccc1, the “activation” value is reported as 5.27%.
In the case of Cc1ccc(-n2nc3ccc(NC(=O)/C=C/c4ccco4)cc3n2)cc1C, the “activation” value is reported as 28.9%.
With CC1Cc2ccccc2N1S(=O)(=O)c1cccc(C(=O)NCC(c2ccco2)N2CCCC2)c1 (stereo unspecified) the “activation” value was -3.83%.
In the case of COc1ccc(-n2ncc3c(N4CCCc5ccccc54)ncnc32)cc1, the Potency is reported as 0.501 µM (active).
With CCCCC(CC)C(=O)Nc1ccc(Cl)cn1 (stereo unspecified) the “activation” value was 0.296%.
For CC(=O)NC12CC3CC(C1)CC(C(=O)N1CCN(S(=O)(=O)c4cccs4)CC1)(C3)C2, the “activation” value was -1.34%.
With CS(=O)(=O)Nc1ccccc1C(=O)OCC(=O)NC1CC1 the “activation” value was 6.22%.
